# Test results from ChEMBL document CHEMBL1961873, “Compounds: GSK PKIS; Assays: Nanosyn kinase panel” (2012).
# Experiments:
# [1] = target: Sphingosine kinase 1 (Homo sapiens) (UniProt Q9NYA1); settings: at 1 µM;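 note: mean SPHK1 inhibition value reported from the GSK PKIS kinase panel screen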
# [2] = target: T1, Sphingosine kinase 2 (Homo sapiens) (UniProt Q9NRA0); settings: at 0.1 µM
# T1 sequence (whole entry): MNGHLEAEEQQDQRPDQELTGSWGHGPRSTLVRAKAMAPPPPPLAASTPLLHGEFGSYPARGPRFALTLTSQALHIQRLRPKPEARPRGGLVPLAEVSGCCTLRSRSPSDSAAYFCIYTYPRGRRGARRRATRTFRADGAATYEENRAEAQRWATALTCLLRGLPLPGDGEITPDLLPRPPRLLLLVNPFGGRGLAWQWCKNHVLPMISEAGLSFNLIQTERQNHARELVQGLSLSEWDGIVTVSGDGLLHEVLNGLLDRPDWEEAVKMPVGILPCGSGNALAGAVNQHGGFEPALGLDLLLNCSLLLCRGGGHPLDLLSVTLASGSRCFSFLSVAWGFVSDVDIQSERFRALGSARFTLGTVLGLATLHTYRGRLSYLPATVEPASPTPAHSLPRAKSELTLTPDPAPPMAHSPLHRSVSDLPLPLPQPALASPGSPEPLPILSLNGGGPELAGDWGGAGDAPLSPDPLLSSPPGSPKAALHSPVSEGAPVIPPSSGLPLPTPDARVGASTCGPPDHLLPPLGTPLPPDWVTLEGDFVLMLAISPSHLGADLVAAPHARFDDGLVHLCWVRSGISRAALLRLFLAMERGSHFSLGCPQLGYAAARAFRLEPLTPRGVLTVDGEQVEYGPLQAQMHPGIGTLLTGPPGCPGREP
# [3] = target: T1, Sphingosine kinase 2 (Homo sapiens); settings: at 1 µM
# [4] = target: Casein kinase II subunit alpha (Homo sapiens) (UniProt P68400); settings: at 0.1 µM
# [5] = target: Casein kinase II subunit alpha (Homo sapiens) (UniProt P68400); settings: at 1 µM
# [6] = target: T2, Inhibitor of nuclear factor kappa-B kinase subunit alpha (Homo sapiens) (UniProt O15111); settings: at 0.1 µM
# T2 sequence (whole entry): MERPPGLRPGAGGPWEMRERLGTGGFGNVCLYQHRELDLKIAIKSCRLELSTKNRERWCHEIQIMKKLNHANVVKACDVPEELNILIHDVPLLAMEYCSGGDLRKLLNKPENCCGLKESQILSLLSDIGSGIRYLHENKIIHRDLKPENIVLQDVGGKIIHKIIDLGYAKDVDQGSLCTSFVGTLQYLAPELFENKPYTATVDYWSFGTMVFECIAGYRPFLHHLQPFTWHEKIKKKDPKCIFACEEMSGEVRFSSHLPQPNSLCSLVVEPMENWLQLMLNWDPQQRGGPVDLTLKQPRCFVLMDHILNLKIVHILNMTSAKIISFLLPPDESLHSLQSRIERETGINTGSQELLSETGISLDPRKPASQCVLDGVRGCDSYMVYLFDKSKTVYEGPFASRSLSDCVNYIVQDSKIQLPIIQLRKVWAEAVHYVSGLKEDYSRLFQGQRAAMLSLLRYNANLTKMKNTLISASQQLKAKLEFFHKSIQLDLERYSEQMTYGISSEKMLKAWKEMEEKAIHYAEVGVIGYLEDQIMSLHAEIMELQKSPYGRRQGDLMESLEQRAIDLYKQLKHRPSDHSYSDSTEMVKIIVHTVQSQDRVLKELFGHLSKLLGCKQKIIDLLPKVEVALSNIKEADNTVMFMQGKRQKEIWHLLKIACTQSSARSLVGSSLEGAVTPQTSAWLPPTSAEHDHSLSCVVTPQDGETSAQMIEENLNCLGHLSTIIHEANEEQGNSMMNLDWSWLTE
# [7] = target: T2, Inhibitor of nuclear factor kappa-B kinase subunit alpha (Homo sapiens); settings: at 1 µM
# [8] = target: T3, Inhibitor of nuclear factor kappa-B kinase subunit beta (Homo sapiens) (UniProt O14920); settings: at 0.1 µM
# T3 sequence (whole entry): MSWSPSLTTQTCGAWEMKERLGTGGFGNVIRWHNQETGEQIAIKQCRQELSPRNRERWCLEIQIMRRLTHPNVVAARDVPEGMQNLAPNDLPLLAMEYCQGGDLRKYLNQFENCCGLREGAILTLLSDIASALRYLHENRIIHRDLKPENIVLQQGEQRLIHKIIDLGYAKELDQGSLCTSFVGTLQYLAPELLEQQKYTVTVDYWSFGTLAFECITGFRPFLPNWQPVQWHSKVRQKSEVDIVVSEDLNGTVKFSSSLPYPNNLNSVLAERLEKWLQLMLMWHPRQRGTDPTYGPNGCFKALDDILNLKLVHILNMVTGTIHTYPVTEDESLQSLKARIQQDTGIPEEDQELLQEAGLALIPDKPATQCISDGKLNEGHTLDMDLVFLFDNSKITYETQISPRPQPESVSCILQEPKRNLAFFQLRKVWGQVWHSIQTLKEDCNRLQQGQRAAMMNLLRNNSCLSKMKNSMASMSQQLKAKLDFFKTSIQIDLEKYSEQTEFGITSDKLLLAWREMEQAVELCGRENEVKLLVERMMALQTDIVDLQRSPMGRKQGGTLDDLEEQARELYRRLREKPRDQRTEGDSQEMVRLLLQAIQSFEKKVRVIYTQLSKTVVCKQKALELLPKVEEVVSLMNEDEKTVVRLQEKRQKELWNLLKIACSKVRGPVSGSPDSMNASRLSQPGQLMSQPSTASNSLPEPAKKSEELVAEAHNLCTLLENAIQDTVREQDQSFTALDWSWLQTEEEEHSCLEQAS
# [9] = target: T3, Inhibitor of nuclear factor kappa-B kinase subunit beta (Homo sapiens); settings: at 1 µM
# [10] = target: T4, Inhibitor of nuclear factor kappa-B kinase subunit epsilon (Homo sapiens) (UniProt Q14164); settings: at 0.1 µM
# T4 sequence (whole entry): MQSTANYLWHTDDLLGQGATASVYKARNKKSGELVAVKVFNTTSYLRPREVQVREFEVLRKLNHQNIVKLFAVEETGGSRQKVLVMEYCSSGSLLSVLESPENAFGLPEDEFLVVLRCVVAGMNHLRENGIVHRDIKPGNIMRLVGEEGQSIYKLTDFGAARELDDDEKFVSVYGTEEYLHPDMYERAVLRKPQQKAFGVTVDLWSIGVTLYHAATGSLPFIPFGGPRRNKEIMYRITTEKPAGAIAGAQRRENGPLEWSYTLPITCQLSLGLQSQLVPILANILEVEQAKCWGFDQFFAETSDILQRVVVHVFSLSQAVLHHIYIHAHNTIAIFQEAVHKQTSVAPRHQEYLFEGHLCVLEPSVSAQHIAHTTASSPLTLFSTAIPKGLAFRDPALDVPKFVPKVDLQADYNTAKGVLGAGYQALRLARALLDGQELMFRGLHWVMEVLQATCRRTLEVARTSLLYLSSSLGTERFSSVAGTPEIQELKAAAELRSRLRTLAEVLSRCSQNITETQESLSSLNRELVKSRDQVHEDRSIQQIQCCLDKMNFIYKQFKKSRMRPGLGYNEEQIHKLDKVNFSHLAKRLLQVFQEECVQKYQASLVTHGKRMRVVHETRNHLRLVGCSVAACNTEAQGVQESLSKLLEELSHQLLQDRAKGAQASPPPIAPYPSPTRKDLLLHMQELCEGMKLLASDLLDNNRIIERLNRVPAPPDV
# [11] = target: T4, Inhibitor of nuclear factor kappa-B kinase subunit epsilon (Homo sapiens); settings: at 1 µM
# [12] = target: T5, Serine/threonine-protein kinase Nek1 (Homo sapiens) (UniProt Q96PY6); settings: at 0.1 µM
# T5 sequence (whole entry): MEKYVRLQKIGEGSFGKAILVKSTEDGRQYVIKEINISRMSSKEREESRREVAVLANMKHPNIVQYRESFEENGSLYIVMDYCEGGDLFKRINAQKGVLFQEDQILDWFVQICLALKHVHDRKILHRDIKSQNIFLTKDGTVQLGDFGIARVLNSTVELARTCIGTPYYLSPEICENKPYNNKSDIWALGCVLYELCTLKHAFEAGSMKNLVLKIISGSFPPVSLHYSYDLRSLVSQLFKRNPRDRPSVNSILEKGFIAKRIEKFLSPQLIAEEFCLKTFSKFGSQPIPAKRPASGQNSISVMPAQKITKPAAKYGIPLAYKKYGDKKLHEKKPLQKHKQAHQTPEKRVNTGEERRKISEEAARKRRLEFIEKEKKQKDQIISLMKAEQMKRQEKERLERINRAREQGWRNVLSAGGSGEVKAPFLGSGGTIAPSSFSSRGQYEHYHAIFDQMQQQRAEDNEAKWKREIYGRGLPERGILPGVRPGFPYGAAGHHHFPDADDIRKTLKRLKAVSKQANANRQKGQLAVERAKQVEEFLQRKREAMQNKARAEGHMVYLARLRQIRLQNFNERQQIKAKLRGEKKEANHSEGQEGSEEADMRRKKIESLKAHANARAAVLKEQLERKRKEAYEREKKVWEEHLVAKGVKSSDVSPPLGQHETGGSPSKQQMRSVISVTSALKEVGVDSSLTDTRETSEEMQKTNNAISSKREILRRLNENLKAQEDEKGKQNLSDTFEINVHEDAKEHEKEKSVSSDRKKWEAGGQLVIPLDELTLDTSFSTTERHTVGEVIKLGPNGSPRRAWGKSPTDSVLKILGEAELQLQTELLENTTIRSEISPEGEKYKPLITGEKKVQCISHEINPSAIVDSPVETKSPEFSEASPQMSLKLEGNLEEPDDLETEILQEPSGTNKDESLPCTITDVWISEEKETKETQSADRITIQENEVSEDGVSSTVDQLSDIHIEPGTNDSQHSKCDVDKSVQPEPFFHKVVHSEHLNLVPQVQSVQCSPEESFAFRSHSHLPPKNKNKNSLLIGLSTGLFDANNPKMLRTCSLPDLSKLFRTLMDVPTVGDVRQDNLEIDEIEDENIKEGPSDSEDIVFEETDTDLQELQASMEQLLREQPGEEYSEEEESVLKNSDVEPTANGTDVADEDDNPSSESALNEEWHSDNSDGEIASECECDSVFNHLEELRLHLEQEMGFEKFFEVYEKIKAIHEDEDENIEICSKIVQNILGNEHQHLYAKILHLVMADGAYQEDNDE
# [13] = target: T5, Serine/threonine-protein kinase Nek1 (Homo sapiens); settings: at 1 µM
# [14] = target: T6, Serine/threonine-protein kinase Nek2 (Homo sapiens) (UniProt P51955); settings: at 0.1 µM
# T6 sequence (whole entry): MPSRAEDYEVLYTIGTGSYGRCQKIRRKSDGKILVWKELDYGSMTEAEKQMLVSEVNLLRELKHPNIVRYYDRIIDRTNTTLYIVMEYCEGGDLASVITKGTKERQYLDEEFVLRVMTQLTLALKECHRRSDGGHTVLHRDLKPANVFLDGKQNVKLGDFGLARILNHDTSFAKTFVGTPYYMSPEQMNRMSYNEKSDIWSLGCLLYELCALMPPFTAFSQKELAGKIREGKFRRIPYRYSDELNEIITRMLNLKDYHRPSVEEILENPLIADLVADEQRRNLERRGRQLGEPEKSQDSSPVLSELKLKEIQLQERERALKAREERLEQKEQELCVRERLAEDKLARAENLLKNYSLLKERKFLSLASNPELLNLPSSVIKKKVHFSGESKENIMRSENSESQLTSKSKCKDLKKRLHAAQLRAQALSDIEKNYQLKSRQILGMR
# [15] = target: T6, Serine/threonine-protein kinase Nek2 (Homo sapiens); settings: at 1 µM
# [16] = target: Serine/threonine-protein kinase Nek6 (Homo sapiens) (UniProt Q9HC98); settings: at 0.1 µM
# [17] = target: Serine/threonine-protein kinase Nek6 (Homo sapiens) (UniProt Q9HC98); settings: at 1 µM
# [18] = target: Serine/threonine-protein kinase Nek7 (Homo sapiens) (UniProt Q8TDX7); settings: at 0.1 µM
# [19] = target: Serine/threonine-protein kinase Nek7 (Homo sapiens) (UniProt Q8TDX7); settings: at 1 µM
# [20] = target: T7, Serine/threonine-protein kinase Nek9 (Homo sapiens) (UniProt Q8TD19); settings: at 0.1 µM;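 note: reported value is the mean percent inhibition of NEK9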
# T7 sequence (whole entry): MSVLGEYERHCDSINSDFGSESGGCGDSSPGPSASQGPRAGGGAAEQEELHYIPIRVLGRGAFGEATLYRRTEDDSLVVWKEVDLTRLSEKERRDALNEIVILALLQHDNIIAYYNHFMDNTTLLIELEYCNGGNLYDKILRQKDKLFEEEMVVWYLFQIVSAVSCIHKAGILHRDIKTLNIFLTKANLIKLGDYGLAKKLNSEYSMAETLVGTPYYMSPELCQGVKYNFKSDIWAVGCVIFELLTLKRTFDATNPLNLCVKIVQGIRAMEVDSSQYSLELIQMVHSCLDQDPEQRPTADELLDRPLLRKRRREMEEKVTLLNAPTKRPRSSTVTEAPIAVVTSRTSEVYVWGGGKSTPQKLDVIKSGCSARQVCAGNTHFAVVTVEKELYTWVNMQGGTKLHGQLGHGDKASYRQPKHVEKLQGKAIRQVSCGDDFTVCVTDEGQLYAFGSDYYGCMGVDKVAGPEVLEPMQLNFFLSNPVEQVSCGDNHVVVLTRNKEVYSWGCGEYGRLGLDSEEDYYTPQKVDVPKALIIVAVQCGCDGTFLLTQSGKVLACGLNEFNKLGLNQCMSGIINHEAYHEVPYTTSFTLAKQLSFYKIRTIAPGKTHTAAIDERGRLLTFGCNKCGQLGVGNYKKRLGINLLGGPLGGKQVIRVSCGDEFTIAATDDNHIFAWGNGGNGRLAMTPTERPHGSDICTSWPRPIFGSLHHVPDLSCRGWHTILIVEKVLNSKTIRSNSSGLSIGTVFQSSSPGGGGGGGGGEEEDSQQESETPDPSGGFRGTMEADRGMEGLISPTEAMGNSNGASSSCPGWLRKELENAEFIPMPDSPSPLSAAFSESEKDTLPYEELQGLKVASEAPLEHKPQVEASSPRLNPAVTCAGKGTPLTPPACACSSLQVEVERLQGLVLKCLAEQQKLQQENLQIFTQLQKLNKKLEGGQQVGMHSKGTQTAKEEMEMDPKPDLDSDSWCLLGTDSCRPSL
# Chain of Serine/threonine-protein kinase Nek6 (Homo sapiens) (Q9HC98 whole entry): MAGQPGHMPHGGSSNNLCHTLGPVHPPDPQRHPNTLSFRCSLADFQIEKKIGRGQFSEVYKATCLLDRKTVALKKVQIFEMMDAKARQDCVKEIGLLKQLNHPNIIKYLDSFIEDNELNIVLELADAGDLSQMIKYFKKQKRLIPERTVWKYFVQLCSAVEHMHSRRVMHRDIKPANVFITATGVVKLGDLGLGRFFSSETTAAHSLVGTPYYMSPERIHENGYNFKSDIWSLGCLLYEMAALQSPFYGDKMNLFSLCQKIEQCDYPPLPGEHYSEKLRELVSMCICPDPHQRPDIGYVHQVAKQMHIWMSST
# Chain of Casein kinase II subunit alpha (Homo sapiens) (P68400 whole entry, looked up): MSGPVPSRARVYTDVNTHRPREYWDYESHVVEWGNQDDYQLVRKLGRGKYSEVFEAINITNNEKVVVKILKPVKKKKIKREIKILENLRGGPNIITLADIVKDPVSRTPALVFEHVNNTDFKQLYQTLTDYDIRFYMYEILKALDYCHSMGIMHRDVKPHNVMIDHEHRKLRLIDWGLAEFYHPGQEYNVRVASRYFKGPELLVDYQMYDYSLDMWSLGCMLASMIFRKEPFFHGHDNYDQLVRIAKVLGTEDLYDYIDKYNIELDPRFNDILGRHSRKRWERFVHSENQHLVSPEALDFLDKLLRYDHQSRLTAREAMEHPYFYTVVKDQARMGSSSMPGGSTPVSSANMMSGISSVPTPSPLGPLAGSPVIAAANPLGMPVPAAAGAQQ
# Chain of Serine/threonine-protein kinase Nek7 (Homo sapiens) (Q8TDX7 whole entry, looked up): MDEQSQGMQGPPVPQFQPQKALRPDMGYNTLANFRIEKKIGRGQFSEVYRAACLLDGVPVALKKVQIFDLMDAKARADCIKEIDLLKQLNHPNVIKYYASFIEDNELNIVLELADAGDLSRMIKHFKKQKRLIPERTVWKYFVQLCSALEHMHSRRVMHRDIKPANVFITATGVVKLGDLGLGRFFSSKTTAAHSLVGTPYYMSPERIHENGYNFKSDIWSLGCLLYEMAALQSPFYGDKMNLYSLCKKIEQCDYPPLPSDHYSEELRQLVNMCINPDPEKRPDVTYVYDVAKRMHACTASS
# Chain of Sphingosine kinase 1 (Homo sapiens) (Q9NYA1 whole entry): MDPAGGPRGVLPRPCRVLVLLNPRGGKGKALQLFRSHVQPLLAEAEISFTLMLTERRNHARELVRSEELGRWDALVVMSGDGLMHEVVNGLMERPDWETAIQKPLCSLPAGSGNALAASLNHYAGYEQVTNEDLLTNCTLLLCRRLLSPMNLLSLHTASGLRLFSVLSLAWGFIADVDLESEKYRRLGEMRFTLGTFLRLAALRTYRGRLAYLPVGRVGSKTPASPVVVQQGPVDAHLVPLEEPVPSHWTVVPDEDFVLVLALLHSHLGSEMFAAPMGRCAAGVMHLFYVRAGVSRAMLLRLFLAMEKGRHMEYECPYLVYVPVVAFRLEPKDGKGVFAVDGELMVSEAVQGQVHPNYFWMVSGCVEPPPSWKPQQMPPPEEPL
compound,measurement,setting,value
Cc1cc(O)cc(C)c1/C=C/c1cncc(C(N)=O)c1,inhibition,[1],-2.84%
same,inhibition,[2],0.32%
same,inhibition,[3],0.47%
same,inhibition,[4],2%
same,inhibition,[5],1.41%
same,inhibition,[6],7.66%
same,inhibition,[7],1.26%
same,inhibition,[8],1.7%
same,inhibition,[9],1.13%
same,inhibition,[10],1.74%
same,inhibition,[11],91.3%
same,inhibition,[12],1.8%
same,inhibition,[13],2.95%
same,inhibition,[14],3.02%
same,inhibition,[15],1.69%
same,inhibition,[16],3.18%
same,inhibition,[17],1.92%
same,inhibition,[18],4.15%
same,inhibition,[19],3.89%
same,inhibition,[20],5.2%
